The target in one assay is OSBPL11. Put plainly: pooled miR-30 sensor sort-seq; sequence = guide strand. The conditions noted are these: shRNA.
In turn, TATCTGAAGTCTGCTAACCCAG showed a sensor-assay potency score (higher = more potent) of -1.27. With TTGACTTGGTCTCCTCTGCGAT, the sensor-assay potency score (higher = more potent) is -0.7. The same measure, in the same setting: as for TTAAGTCTCTTTGTTGTCCTTC, the figure is 0.3; as for TTGTGCTTTACTTCAGCTGTAA, -0.271; as for AATAGCTTCAGTATGATGCTGT, 0.478. For TTACACACATCTTCCTCTCTGT, the sensor-assay potency score (higher = more potent) came to 0.858. TACATTCTGCATAAAATCCTGA had a sensor-assay potency score (higher = more potent) of 0.486. For TTCTTTACCACTTTGGTCTTGC, the sensor-assay potency score (higher = more potent) amounted to 0.433.

The next assay addresses OSBPL2. The description is as above. Particulars: shRNA.
Turning to TTTTGTCTTGAATGTGTCCTTC, the sensor-assay potency score (higher = more potent) is 0.333. Regarding TAGAATTACATCCTTGATCAGG, the sensor-assay potency score (higher = more potent) is -0.471. Still for that read-out and setting: as for TTTGTTTTTGTCTTGAATGTGT, the figure is 0.222. Turning to TTCAGGATGGTCCACACGCTGA, the sensor-assay potency score (higher = more potent) was -1.77.

Consider TTAATTAGAATTACATCCTTGA, for which the sensor-assay potency score (higher = more potent) is 1.08. In turn, TAAATCTGAATCCTAAATCTTC came in with a sensor-assay potency score (higher = more potent) of -0.577. The same measure, in the same setting: next, TTTAAAATCTCCACTGTCCCAT: -0.254; TCTAAGTCAATCATTCCCGTGA: 0.725; TTTTTGTCTTGAATGTGTCCTT: 0.356. TTCTCTCTGCTTCTCCTCCAGC showed a sensor-assay potency score (higher = more potent) of -1. For the sequence TTGAATGTGTCCTTCCACCTTG, the sensor-assay potency score (higher = more potent) is -0.0307. In the case of TTGAAGGCGATTGGCATCGTGA, the sensor-assay potency score (higher = more potent) is -0.348.

The target of a further assay is OSBPL3. The assay is described as above. Particulars: shRNA.
In turn, TTCTTGATGACAATCTCTCCAT returned a sensor-assay potency score (higher = more potent) of -0.313. Regarding TCTACTTTCATTAGAAAGCTGA, the sensor-assay potency score (higher = more potent) was -0.307.

Take TATAGTATTGCTCGTAGCCTTT: the sensor-assay potency score (higher = more potent) was -1.22. Still for that read-out and setting: as for TTCATCTCTGGAGTTTTCGGAT, the figure is -0.271; as for TTGCTCTCCATACACAGGCAGA, -1.4. Sequence TAGAAGAATCTCTTATGCCAGC had a sensor-assay potency score (higher = more potent) of -0.865. On to TAAATCGAGTGTCAGTAGGTGG, for which the sensor-assay potency score (higher = more potent) is -1.06. In turn, TTCTTTACAGACATCACTGAGA registered a sensor-assay potency score (higher = more potent) of 0.168. TTCTTCTCCGGGACTTCGCTTC displayed a sensor-assay potency score (higher = more potent) of 0.0582. Still for that read-out and setting: as for TGAAGCTATAGTATTGCTCGTA, the figure is -0.222; as for TTGGAGATAACAGAACTTCCTG, 0.0622; as for TACATTCATATAAACAATCAGG, -0.979.

The next assay addresses OSR1. Described as above. Particulars: shRNA.
Consider ATATCTGTGGTCTCGCAGGTGG, for which the sensor-assay potency score (higher = more potent) is -0.964. The same measure, in the same setting: as for TATATCTGTGGTCTCGCAGGTG, the figure is 0.107; as for TTGTAGGACTTGGTGAAGTGGC, -0.656; as for TAGGACTTGGTGAAGTGGCGGC, 0.00529. Still for that read-out and setting: next, TTTCCCACACTCTTGACACTTG: -0.209; TTGAGCGCTGGAACGCTGCCTC: -0.183. Same read-out and setting: as for TTGGAGTGAATATATCTGTGGT, the figure is 0.0172; as for TTCTTTTCTGGAGACAGCTTGG, -0.688.

For the origin of these results see the OligoGym collection.
Note: reference of the scale not given here.
